About 79,000 compounds went through this panel and 15% of them were active in at least one assay; those are over-represented in the sample as a whole. Active and inactive are the calls of the source. No stated cut-off is given here; in the data, active means growth inhibition above about 70%; inactive means the rest.
Assays:
[1] = NCI Yeast Anticancer Drug Screen. Data for the mlh1 strain (AID 171);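 further: 0% = growth of vehicle-treated control cultures of the same strain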; details: S. cerevisiae mlh1 strain growth inhibition, hits give high values
Summary of the method: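 Compounds are applied to a genetically altered yeast strain, and its growth is compared with that of vehicle-treated cultures to give percent inhibition.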

[2] = NCI Yeast Anticancer Drug Screen. Data for the sgs1 strain (AID 173);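 further: 0% = growth of vehicle-only control cultures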; details: S. cerevisiae sgs1 mutant, hits give high values
Summary of the method: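 Compounds applied to genetically altered yeast; growth compared with vehicle-treated cultures to give % inhibition.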

[3] = NCI Yeast Anticancer Drug Screen. Data for the mlh1 rad18 strain (AID 175); details: S. cerevisiae mlh1 rad18 strain growth inhibition, hits give high values
Summary of the method: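 Cells of a genetically altered yeast strain, deficient in DNA damage repair, were treated with compound. Their growth was then compared with that of vehicle-treated cultures to give inhibition.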

[4] = NCI Yeast Anticancer Drug Screen. Data for the rad18 strain (AID 177); details: S. cerevisiae rad18 mutant growth inhibition, hits give high values
Summary of the method: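 Compounds are applied to a repair-deficient yeast strain, and growth is compared with that of vehicle-treated cultures to give percent inhibition.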

[5] = NCI Yeast Anticancer Drug Screen. Data for the rad52 strain (AID 147);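 further: 0% = growth of vehicle-treated control cultures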; details: S. cerevisiae rad52 mutant growth inhibition, hits give high values
Summary of the method: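 DNA repair-defective yeast; compound exposure; growth scored against vehicle controls.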

[6] = NCI Yeast Anticancer Drug Screen. Data for the wt1 strain (AID 149);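 further: 0% = growth of vehicle-treated wt1 cultures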; details: S. cerevisiae wt1 strain (SPY 50644) growth inhibition, hits give high values
Summary of the method: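 Compounds are added to wt1 yeast cultures. Growth is then measured. Inhibition is expressed relative to vehicle-treated controls.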

[7] = NCI Yeast Anticancer Drug Screen. Data for the rad50EPP+ strain (AID 151);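 further: 0% = growth of vehicle-treated control cultures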; details: S. cerevisiae rad50 mutant strain, hits give high values
Summary of the method: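 rad50EPP+ yeast treated with test compounds. Readout: growth vs vehicle control.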

[8] = NCI Yeast Anticancer Drug Screen. Data for the mgt1 strain (AID 153); details: S. cerevisiae mgt1 mutant growth inhibition, hits give high values
Summary of the method: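 Growth inhibition relative to vehicle controls was scored for the mgt1 yeast strain after compound exposure.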

[9] = NCI Yeast Anticancer Drug Screen. Data for the rad50 strain (AID 155);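 further: 0% = growth of vehicle-only cultures of the same strain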; details: S. cerevisiae rad50 strain growth inhibition, hits give high values
Summary of the method: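 Inhibition values express reduced yeast growth in compound-treated cultures relative to vehicle-treated controls.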

[10] = NCI Yeast Anticancer Drug Screen. Data for the mec2-1 strain (AID 157); details: S. cerevisiae mec2-1 strain, hits give high values
Summary of the method: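 Growth inhibition is read against vehicle-treated controls after compound exposure of the mec2-1 yeast strain, which is defective in DNA damage repair or cell cycle control.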

[11] = NCI Yeast Anticancer Drug Screen. Data for the sgs1 mgt1 strain (AID 161);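 further: 0% = growth of cultures given vehicle only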; details: S. cerevisiae sgs1 mgt1 strain, hits give high values
Summary of the method: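 Growth of a repair-deficient yeast mutant was monitored after compound treatment and expressed as inhibition relative to vehicle-treated cultures.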

[12] = NCI Yeast Anticancer Drug Screen. Data for the CLN2oe strain (AID 163);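 further: 0% = growth of vehicle-only control cultures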; details: S. cerevisiae CLN2oe strain, hits give high values
Summary of the method: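 Compound-treated yeast; growth vs vehicle ctrl = % inhibition. Genetically altered strain (cell-cycle control).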

[13] = NCI Yeast Anticancer Drug Screen. Data for the cln2 rad14 strain (AID 165);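 further: 0% = growth equal to vehicle treated cultures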; details: S. cerevisiae cln2 rad14 strain, hits give high values
Summary of the method: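 Growth inhibition, relative to vehicle-treated controls, is the read-out. The test organism is a yeast strain with defined genetic alterations, cln2 rad14.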

[14] = NCI Yeast Anticancer Drug Screen. Data for the bub3 strain (AID 167); details: S. cerevisiae bub3 mutant strain, hits give high values
Summary of the method: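 Steps: expose the mutant yeast strain to compound; grow alongside vehicle-treated cultures; measure growth; express inhibition against the vehicle cultures.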

[15] = NCI Yeast Anticancer Drug Screen. Data for the wt2 strain (AID 169);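 further: 0% = growth of vehicle-treated yeast cultures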; details: S. cerevisiae wt2 strain growth inhibition, hits give high values
Summary of the method: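 Compound exposure of yeast; growth compared with vehicle controls; inhibition reported.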

[16] = NCI Yeast Anticancer Drug Screen. Data for the rad14 strain (AID 159);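 further: 0% = growth of vehicle-treated control cultures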; details: S. cerevisiae rad14 strain growth inhibition, hits give high values
Summary of the method: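 A mutant yeast strain defective in DNA damage repair is treated with compound; inhibition of its growth is scored against untreated, vehicle-exposed cultures.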

[17] = at 5.0 µM (retest, dose inferred, filed as 0.5)
[18] = at 50.0 µM (retest, dose inferred, filed as 5.0)

Measured: growth inhibition

CCN(CC)CCNc1ccc2ncn3c4ccc(O)cc4c(=O)c1c23
inactive: [1]; at 1.2 µM -5% | [1]; at 3.7 µM -4% | [1]; at 11.0 µM -2% | [1]; at 33.0 µM -5% | [1]; at 100.0 µM 10% | [2]; at 1.2 µM -4% | [2]; at 3.7 µM -6% | [2]; at 11.0 µM -6% | [2]; at 33.0 µM -4% | [2]; at 100.0 µM -1% | [3]; [17] 25% | [3]; [18] 25% | [3]; at 50.0 µM 64.7% | [4]; at 1.2 µM 0% | [4]; at 3.7 µM -4% | [4]; at 11.0 µM -11% | [4]; at 33.0 µM -8% | [4]; at 100.0 µM -14%

O=[N+]([O-])c1ccc(C(c2c[nH]c3ccccc23)c2c[nH]c3ccccc23)cc1
active: [5]; at 1.2 µM 82% | [5]; at 3.7 µM 97% | [5]; at 11.0 µM 95% | [5]; at 33.0 µM 90% | [5]; at 100.0 µM 82% | [6]; at 3.7 µM 97% | [6]; at 11.0 µM 96% | [6]; at 33.0 µM 92% | [6]; at 100.0 µM 89% | [8]; at 3.7 µM 99% | [8]; at 11.0 µM 97% | [8]; at 33.0 µM 94% | [8]; at 100.0 µM 87% | [9]; at 1.2 µM 84% | [9]; at 3.7 µM 85% | [9]; [17] 79% | [9]; at 11.0 µM 94% | [9]; at 33.0 µM 89% | [9]; [18] 89% | [9]; at 50.0 µM 93.2% | [9]; at 100.0 µM 79% | [10]; at 3.7 µM 99% | [10]; at 11.0 µM 97% | [10]; at 33.0 µM 94% | [10]; [18] 95% | [10]; at 50.0 µM 93.8% | [10]; at 100.0 µM 88% | [11]; [17] 82% | [11]; [18] 95% | [11]; at 50.0 µM 92.9% | [12]; at 3.7 µM 98% | [12]; at 11.0 µM 96% | [12]; at 33.0 µM 92% | [12]; at 100.0 µM 86% | [13]; [18] 93% | [13]; at 50.0 µM 88.1% | [14]; at 3.7 µM 98% | [14]; at 11.0 µM 96% | [14]; at 33.0 µM 93% | [14]; [18] 96% | [14]; at 50.0 µM 94.3% | [14]; at 100.0 µM 86% | [15]; at 3.7 µM 98% | [15]; at 11.0 µM 97% | [15]; at 33.0 µM 94% | [15]; at 100.0 µM 88% | [1]; at 3.7 µM 98% | [1]; at 11.0 µM 97% | [1]; at 33.0 µM 94% | [1]; at 100.0 µM 90% | [2]; at 3.7 µM 98% | [2]; at 11.0 µM 97% | [2]; at 33.0 µM 95% | [2]; at 100.0 µM 88% | [3]; [17] 93% | [3]; [18] 92% | [3]; at 50.0 µM 93% | [4]; at 3.7 µM 98% | [4]; at 11.0 µM 96% | [4]; at 33.0 µM 92% | [4]; at 100.0 µM 86%
inactive: [6]; at 1.2 µM 12% | [7]; at 1.2 µM 10% | [7]; at 3.7 µM 9% | [7]; at 11.0 µM 3% | [7]; at 33.0 µM 2% | [7]; at 100.0 µM -14% | [8]; at 1.2 µM 18% | [10]; at 1.2 µM 22% | [10]; [17] 10% | [12]; at 1.2 µM 40% | [13]; [17] 14% | [14]; at 1.2 µM 24% | [14]; [17] 45% | [15]; at 1.2 µM 9% | [1]; at 1.2 µM 33% | [2]; at 1.2 µM 33% | [4]; at 1.2 µM 66%

CCC(=O)Nc1ccc(N=NN(C)C)cc1
inactive: [5]; at 1.2 µM -9% | [5]; at 3.7 µM -12% | [5]; at 11.0 µM -13% | [6]; at 1.2 µM -1% | [6]; at 3.7 µM 2% | [6]; at 11.0 µM 3% | [6]; at 33.0 µM 47% | [7]; at 1.2 µM -10% | [7]; at 3.7 µM -30% | [7]; at 11.0 µM -21% | [7]; at 33.0 µM 65% | [8]; at 1.2 µM -2% | [8]; at 3.7 µM -9% | [8]; at 11.0 µM -5% | [8]; at 33.0 µM -9% | [8]; at 100.0 µM 45% | [9]; at 1.2 µM -61% | [9]; at 3.7 µM -23% | [9]; [17] -146% | [9]; at 11.0 µM -20% | [9]; at 33.0 µM 24% | [9]; [18] 45% | [10]; at 1.2 µM -5% | [10]; at 3.7 µM -5% | [10]; [17] -49% | [10]; at 11.0 µM -5% | [10]; at 33.0 µM 17% | [16]; at 1.2 µM -3% | [16]; at 3.7 µM -7% | [16]; at 11.0 µM -1% | [16]; at 33.0 µM 23% | [11]; [17] -65% | [11]; [18] 37% | [11]; at 50.0 µM 69.9% | [13]; [17] -56% | [13]; [18] 55% | [13]; at 50.0 µM 48.2% | [14]; at 1.2 µM -9% | [14]; at 3.7 µM -8% | [14]; [17] -70% | [14]; at 11.0 µM -13% | [14]; at 33.0 µM -11% | [14]; [18] 34% | [14]; at 50.0 µM 0.3% | [15]; at 1.2 µM 0% | [15]; at 3.7 µM 2% | [15]; at 11.0 µM 6% | [1]; at 1.2 µM -13% | [1]; at 3.7 µM -10% | [1]; at 11.0 µM -10% | [1]; at 33.0 µM 19% | [2]; at 1.2 µM -13% | [2]; at 3.7 µM -8% | [2]; at 11.0 µM 2% | [2]; at 33.0 µM 46% | [3]; [17] -150% | [3]; [18] 9% | [3]; at 50.0 µM 50.2% | [4]; at 1.2 µM -8% | [4]; at 3.7 µM -10% | [4]; at 11.0 µM -9% | [4]; at 33.0 µM 69%
active: [5]; at 33.0 µM 87% | [5]; at 100.0 µM 99% | [6]; at 100.0 µM 99% | [7]; at 100.0 µM 99% | [9]; at 50.0 µM 90.7% | [9]; at 100.0 µM 98% | [10]; [18] 95% | [10]; at 50.0 µM 75.2% | [10]; at 100.0 µM 99% | [16]; at 100.0 µM 99% | [14]; at 100.0 µM 90% | [15]; at 33.0 µM 73% | [15]; at 100.0 µM 100% | [1]; at 100.0 µM 99% | [2]; at 100.0 µM 99% | [4]; at 100.0 µM 99%

Source: PubChem BioAssay (NCI)
